# Results filed as inconclusive are left out. Calls of active or inactive are those of the source. The call rests on the fitted dose curve; in most records, active means well fitted activation curve with a large enough effect; inconclusive means small, poorly fitted or top-dose-only effect, or effect the other way; inactive means flat fitted curve, though single readings scatter.
# Assay: qHTS Assay for Identification of Small Molecule Agonists for Thrombopoietin (TPO) Signaling Pathway (AID 917)
# Conditions: TPO signaling pathway reporter cells, agonist qHTS, stimulated with TPO at its EC50; series mostly up to 38.5 µM
# Description: NIH Molecular Libraries Screening Centers Network [MLSCN]
# NIH Chemical Genomics Center [NCGC]
# The thrombopoietin (TPO) signaling pathway was assayed in murine Ba/F3 cells stably transfected with the human TPO receptor and a luciferase reporter gene controlled by the Glycoprotein IIb promoter (provided by Axxam). BaF3 cells are an IL-3-dependent pro B cell line that upon TPO stimulation, undergo cell division and induce the megakaryocyte marker, Glycoprotein IIb. The assay was screened at the EC50 of TPO (26 pM) to identify activators of the pathway.
# NCGC Assay Protocol Summary:
# Cells were maintained at 37 C and 5% CO2in RPMI with 10% fetal bovine serum, 0.5 ng/mL murine IL-3, 100U/ml penicillin and 100 ug/ml streptomycin. Prior to plating, cells were incubated overnight in medium without IL-3. Cells were plated at 250 cells/5uL/well into white solid 1536-well plates, 23 nL of compounds were delivered by a pin tool, and 1 uL of TPO (26 pM final concentration in IL-3 deficient medium) was added. Following 24 hrs of incubation at 37 C and 5% CO2, 4 uL of Steadylite detector mix (PerkinElmer) was added, the plates incubated at room temperature for 10 min and luminescence was measured for 10 s and 2X binning by a ViewLux detector (Perkin Elmer).
row,Structure (SMILES),outcome
1,CC1=NS(=O)(=O)c2cc(Cl)ccc2N1,inactive
2,Cc1nc2sccn2c(=O)c1CCN1CCC(=C(c2ccc(F)cc2)c2ccc(F)cc2)CC1,inactive
3,O=C(O)CN(CCN(CC(=O)O)CC(=O)O)CCN(CC(=O)O)CC(=O)O,inactive
4,O=c1[nH]c(=O)n([C@H]2C[C@H](O)[C@@H](CO)O2)cc1Br,inactive
5,CN(C(=O)CCCOc1ccc2[nH]c(=O)ccc2c1)C1CCCCC1,inactive
6,CCN1CCc2nc(N)oc2CC1,inactive
7,C[N+](C)(C)CCOC(=O)CCC(=O)OCC[N+](C)(C)C,inactive
8,C[C@]12CCC(=O)C=C1CC[C@@H]1[C@@H]2CC[C@@]2(C)[C@H]1CC[C@]2(O)C(=O)CO,inactive
9,CCCC(C(=O)OCCN(CC)CC)(c1ccccc1)c1ccccc1,inactive
10,CC(=O)Oc1cc(C(C)C)c(OCCN(C)C)cc1C,inactive
11,CC(C)[N+](C)(CCOC(=O)C1c2ccccc2Oc2ccccc21)C(C)C,inactive
12,O=C(CCNNC(=O)c1ccncc1)NCc1ccccc1,inactive
13,C[N+](C)(C)CCOC(N)=O,inactive
14,CC1=C(C)C(=O)C(CCCCC#CCCCC#CCO)=C(C)C1=O,inactive
15,CCn1cc(C(=O)O)c(=O)c2cc3c(cc21)OCO3,inactive
16,Cc1nc2c([nH]1)c(=O)n(C)c(=O)n2Cc1ccco1,inactive
17,Nc1nc(N)c2nc(-c3ccccc3)c(N)nc2n1,inactive
18,Cc1ccc(Cl)c(Nc2ccccc2C(=O)O)c1Cl,inactive
19,CN(C)C(=O)Oc1ccc[n+](C)c1,inactive
20,CCO/C([O-])=N/c1c[n+](N2CCOCC2)no1,inactive

row,Structure (SMILES),outcome
1,CN1CCN(CC(=O)N2c3ccccc3C(=O)Nc3cccnc32)CC1,inactive
2,CN/C(=C\[N+](=O)[O-])NCCSCc1ccc(CN(C)C)o1,inactive
3,C[N+](C)(C)CCCCCCCCCC[N+](C)(C)C,inactive
4,C[C@]12CCC(=O)C=C1CC[C@@H]1[C@@H]2C(=O)C[C@@]2(C)[C@H]1CC[C@]2(O)C(=O)CO,inactive
5,CN(C)CCOC(=O)COc1ccc(Cl)cc1,inactive
6,CN(C)CC/C=C1\c2ccccc2COc2ccccc21,inactive
7,CCCOc1ccccc1-c1nc2n[nH]nc2c(=O)[nH]1,inactive
8,COc1ccc(CN(CCN(C)C)c2ccccn2)cc1,inactive
9,CN(C)C(=O)Oc1cccc([N+](C)(C)C)c1,inactive
10,COc1cc(Cc2cnc(N)nc2N)cc(OC)c1OC,inactive
11,Cc1ccc(=O)n(-c2ccccc2)c1,inactive
12,CN(C)CCN(Cc1cccs1)c1ccccn1,inactive
13,CCOC(=O)c1cnc2c(cnn2CC)c1NN=C(C)C,inactive
14,Cc1ccc(S(=O)(=O)NC(=O)NN2CCCCCC2)cc1,inactive
15,CC[N+](C)(C)c1cccc(O)c1,inactive
16,CCN(CC)CCOCCOC(=O)C1(c2ccccc2)CCCC1,inactive
17,NC(N)=NC(=O)Cc1c(Cl)cccc1Cl,inactive
18,C(=C\c1ccccc1)/CN1CCN(C(c2ccccc2)c2ccccc2)CC1,inactive
19,N[C@@H](COP(=O)(O)O)C(=O)O,inactive
20,NCCCNCCSP(=O)(O)O,inactive

# Reference: PubChem BioAssay (NCATS)
